# Assay results published in PubChem BioAssay (NCATS).
# Records with an inconclusive call do not appear. A call without a number means that no potency is given here. The source made the active and inactive calls. Calls come from the whole dose curve; as a rule, active = well fitted cell-killing curve with a large enough effect; inconclusive = small, poorly fitted or top-dose-only effect; inactive = flat fitted curve, though single readings scatter.
# Assay: qHTS assay to identify small molecule inhibitors of chordoma cells - UCH-2 (AID 1259356)
# Conditions: UCH-2 chordoma viability, CellTiter-Glo ATP luminescence, 48 h; series mostly up to 46.1 µM
# From the text: NIH Chemical Genomics Center [NCGC]
# Chordoma is a rare and slow growing tumor that can occur anywhere along the spine, from the base of the skull to the tailbone. Current treatment options for chordoma is surgery and radiation therapy for those who are not candidates for surgery. But chordomas tend to return in the same location or surrounding areas of the original tumor after surgery and/or radiation. Chemotherapy can slow down the progression of the tumor. As chordoma is slow growing, the general cytotoxic agents that kill fast growing cells are ineffective, and some patients have been reported to respond to molecularly targeted drugs.
# NCATS Pharmaceutical Collection (NPC) containing approximately 3000 clinically approved and investigational drugs were used to screen at 15 concentrations in a chordoma cell lines, UCH-2, to identify small molecule compounds that can inhibit chordoma cell growth.
# NCGC Assay Protocol Summary:
# Human chordoma cell line UCH-2 was dispensed at 800 per well in 4uL of culture medium into white solid bottom 1536-well plates (Corning Life Sciences, Corning, NY) using a Multidrop Combi (Thermo Scientific, Waltham, MA) dispenser. The assay plates were incubated at 37 C and 5% CO2 for an overnight, and then 23nL of compounds dissolved in DMSO and positive control were transferred using a Pintool station (Wako, San Diego, CA). Compound treatment was followed by the addition of 1uL of the combination compounds (1uM Auranofin, 500nM each of Camptothecin, Doxorubicin, Rubitecan, and Topotecan) and assay medium to each well of the assay plates using Flying Reagent Dispenser (FRD, Aurora Discovery, San Diego, CA). The assay plates were incubated at 37 C and 5% CO2 for 48hr. Then 5uL of CellTiter-Glo reagent (Promega Corporation, Madison, WI) was added to each well of the assay plates using FRD. After 30min incubation at room temperature, the luminescence signal was quantified using a ViewLux plate reader (PerkinElmer, Shelton, CT).
row,SMILES,Potency
1,COc1ccc(/C=C/C(=O)c2ccc(OC)cc2OC)cc1,inactive
2,CCN(CC)C(=O)N1CCN(C)CC1,inactive
3,CCCCC1=NC2(CCCC2)C(=O)N1Cc1ccc(-c2ccccc2-c2nn[nH]n2)cc1,inactive
4,O=C(Nc1ccc(Oc2ccc(Cl)cc2)c(Cl)c1)c1cc(I)cc(I)c1O,inactive
5,C[C@@H]1C[C@H]2[C@@H]3CCC4=CC(=O)C=C[C@]4(C)[C@@]3(F)[C@@H](O)C[C@]2(C)[C@H]1C(=O)CO,inactive
6,CC(C)(C)CC(C)(C)c1ccc(OCCOCC[N+](C)(C)Cc2ccccc2)cc1,inactive
7,CCN(CC)CCOC(=O)C(c1ccccc1)C1CCCCC1 (stereo not given),inactive
8,NCCCC[C@H](N[C@@H](CCc1ccccc1)C(=O)O)C(=O)N1CCC[C@H]1C(=O)O,inactive
9,CC(CCc1ccccc1)NCC(O)c1ccc(O)c(C(N)=O)c1 (stereo not given),inactive
10,CCCC(=O)Nc1ccc(OCC(O)CNC(C)C)c(C(C)=O)c1 (stereo not given),inactive
11,CC[C@@H](CO)NCCN[C@@H](CC)CO,inactive
12,C[C@H](CCC(=O)O)[C@H]1CC[C@H]2[C@@H]3C(=O)C[C@@H]4CC(=O)CC[C@]4(C)[C@H]3CC(=O)[C@]12C,inactive
13,COc1ccc(OC)c(C(O)CNC(=O)CN)c1 (stereo not given),inactive
14,C[N+]1(CCCCC[N+]2(C)CCCC2)CCCC1,inactive
15,CCCCCCCCCCCCCCCCOP(=O)([O-])OCC[N+](C)(C)C,inactive
16,CC(=O)Oc1ccc(C(=C2CCCCC2)c2ccc(OC(C)=O)cc2)cc1,inactive
17,CCCC(=O)O[C@]1(C(=O)CO)CC[C@H]2[C@@H]3CCC4=CC(=O)CC[C@]4(C)[C@H]3[C@@H](O)C[C@@]21C,inactive
18,O=c1ccc2ccccc2o1,inactive
19,Oc1c(Cl)cc(Cl)cc1Sc1cc(Cl)cc(Cl)c1O,inactive
20,C#C[C@]1(O)CC[C@H]2[C@@H]3CCC4=CC(=O)CC[C@@H]4[C@H]3CC[C@@]21C,inactive

row,SMILES,Potency
1,N[C@H](CO)C(=O)O,inactive
2,COc1cc(C=C2CCC/C(=C\c3ccc(O)c(OC)c3)C2=O)ccc1O,inactive
3,CN(C(=O)CN(CCO)CC(=O)N(C)C(C)(C)Cc1ccccc1)C(C)(C)Cc1ccccc1,inactive
4,CCCOC(C(=O)OC1CCN(C)CC1)(c1ccccc1)c1ccccc1,inactive
5,Nc1ccc(/C=C/c2ccc(N)cc2S(=O)(=O)O)c(S(=O)(=O)O)c1,inactive
6,CCN1CCC[C@H]1CNC(=O)c1c(OC)ccc(Br)c1OC,inactive
7,CCOC(=O)[C@H](CCc1ccccc1)N[C@@H](C)C(=O)N1Cc2ccccc2C[C@H]1C(=O)O,inactive
8,Cc1cccc(C)c1NC(=O)CN1CCN(CCCC(c2ccc(F)cc2)c2ccc(F)cc2)CC1,inactive
9,CC(C)(CO)[C@@H](O)C(=O)NCCCO,inactive
10,C[C@H](O)C(=O)Nc1c(I)c(C(=O)NC(CO)CO)c(I)c(C(=O)NC(CO)CO)c1I,inactive
11,C=CCc1ccc(O)c(OC)c1,inactive
12,Cc1ccc(O)c2ncccc12,inactive
13,COC(=O)[C@@H]1CC2=CC(=O)CC[C@]2(C)[C@@]23O[C@@H]2C[C@@]2(C)[C@@H](CC[C@@]24CCC(=O)O4)[C@H]13,inactive
14,CCn1cc(C(=O)O)c(=O)c2cnc(N3CCCC3)nc21,inactive
15,Nc1ccc(C(=O)Nc2ccccc2N)cc1,inactive
16,CC1(C)O[C@@H]2[C@@H](CO[C@@]3(COS(N)(=O)=O)OC(C)(C)O[C@@H]23)O1,inactive
17,CCN(CC)CCNC(=O)COc1ccc(Cl)cc1,inactive
18,NC(=O)CC[C@@H]1NC(=O)[C@H](Cc2ccccc2)NC(=O)[C@H](Cc2ccc(O)cc2)NC(=O)CCSSC[C@@H](C(=O)N2CCC[C@H]2C(=O)N[C@@H](CCCN=C(N)N)C(=O)NCC(N)=O)NC(=O)[C@H](CC(N)=O)NC1=O,inactive
19,O=C(O)c1cc2cc(Cc3cccnc3)ccc2o1,inactive
20,CC/C(=C(/CC)c1ccc(O)cc1)c1ccc(O)cc1,inactive
